Consider 14 compounds from PubChem BioAssay.

For test [1], the target named is Cell division control protein 42 homolog (Homo sapiens) (UniProt P60953). The test is described as follows: activated mutant Cdc42 GTP-binding inhibitors, dose response, biochemical, multiplex bead flow cytometry, Bodipy-FL-GTP (AID 1333;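 active means fitted half-maximal concentration within the tested dose range, moderate curve steepness, a statistically real signal drop, and little compound fluorescence or tag-binding interference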). In general terms: Flow cytometry measures light scatter and fluorescence of single cells or particles in a stream.
Test [2] has the same target. The test is described as follows: wildtype Cdc42 GTP-binding inhibitors, dose response, biochemical, multiplex bead flow cytometry, Bodipy-FL-GTP (AID 1334). Conditions: bead-based flow cytometry, Bodipy-FL-GTP binding to GST-Cdc42; at 100 µM (top of the series) unless noted.
Test [3] has as its target GTPase HRas (Homo sapiens) (UniProt P01112). The test is described as follows: inhibitors of GTP binding to wildtype Ras, dose response, biochemical, multiplex bead flow cytometry (AID 1335;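 active means fitted half-maximal concentration within 10 nM to 100 µM, steepness 0.5 to 2, significant signal drop, low assay interference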). Particulars: bead-based flow cytometry, Bodipy-GTP binding to GST-Ras; at 100 µM (top of the series) unless noted.
Test [4] relates to Ras-related protein Rab-7a (dog), GTP binding. The test is described as follows: Rab7 GTP binding inhibitors, potency, dose response, biochemical, wildtype, multiplex bead flow cytometry (AID 1336; call rule not given here).
Test [5] addresses Ras-related C3 botulinum toxin substrate 1 (Homo sapiens) (UniProt P63000). Put plainly: wildtype Rac1 GTP binding inhibitors, dose response, biochemical, multiplex bead flow cytometry (AID 1340;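 active means dose curve with midpoint inside tested range, moderate steepness, plateau gap beyond fit error, low compound glow and bead-link interference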). Conditions: GST-Rac1 beads, Bodipy-FL-GTP binding; at 100 µM (top of the series) unless noted.
The target of test [6] is GTPase HRas (Homo sapiens) (UniProt P01112). The test is described as follows: activated Ras mutant GTP binding inhibitors, dose response, biochemical, multiplex bead flow cytometry (AID 1341;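 active means dose-response curve with midpoint inside the tested range, moderate steepness, significant amplitude and little compound fluorescence or bead-attachment interference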;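 further: GST-tagged constitutively activated Ras mutant immobilized on beads and multiplexed with other GTPases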).

For part of these data: Measured potencies and affinities stand elsewhere. The source made the active and inactive calls.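 How the source made its calls, unless noted: active means fitted half-maximal concentration within the tested range, moderate curve steepness, significant signal drop, and little compound fluorescence or bead-linkage interference; inactive means the rest.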

Chain of Cell division control protein 42 homolog (Homo sapiens) (P60953 whole entry, looked up): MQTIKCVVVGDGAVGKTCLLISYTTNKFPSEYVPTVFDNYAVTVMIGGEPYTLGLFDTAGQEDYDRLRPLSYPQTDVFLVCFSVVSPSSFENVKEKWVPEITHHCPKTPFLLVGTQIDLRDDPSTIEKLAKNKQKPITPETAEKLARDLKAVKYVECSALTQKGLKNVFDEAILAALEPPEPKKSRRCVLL
Chain of GTPase HRas (Homo sapiens) (P01112 whole entry, looked up): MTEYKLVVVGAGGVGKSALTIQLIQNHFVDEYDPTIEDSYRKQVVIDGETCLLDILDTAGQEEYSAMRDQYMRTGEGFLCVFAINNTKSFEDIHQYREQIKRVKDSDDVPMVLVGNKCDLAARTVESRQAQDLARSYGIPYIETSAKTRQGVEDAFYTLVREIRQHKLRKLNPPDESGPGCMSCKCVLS

As to `CCC(C)N1C(=O)/C(=C/c2c(NCCCOC(C)C)nc3c(C)cccn3c2=O)SC1=S` (centres undefined), the result in test [1], in test [4] and in test [6] was inactive. In addition, the fluorescence, percent of control (lower = inhibition) in test [2] was determined as 130%. Further, the GTP binding, percent of control in test [3] amounted to 136%. Besides, in test [5], the GTP binding signal, raw median fluorescence (lower = inhibition) (MCF (arbitrary fluorescence units)) turned out to be 244.

In the case of `O=C(CCNS(=O)(=O)c1cccc2nsnc12)N1CCN(c2ccccn2)CC1`, the result in test [1], in test [4] and in test [6] was inactive. Also, the fluorescence, percent of control (lower = inhibition) in test [2] is 52.4%. This compound registered a GTP binding, percent of control in test [3] of 64.7%. In addition, the GTP binding signal, raw median fluorescence (lower = inhibition) (MCF (arbitrary fluorescence units)) in test [5] worked out at 203.

For the compound `CC(C)(C)c1ccc(OCCn2cc(C(=O)O)c3ccccc32)cc1`, the compound was classed as inactive in test [1], in test [4] and in test [6]. In addition, in test [2], the fluorescence, percent of control (lower = inhibition) came to 57.9%. Also, the GTP binding, percent of control in test [3] came to 82.9%. Further, the GTP binding signal, raw median fluorescence (lower = inhibition) (MCF (arbitrary fluorescence units)) in test [5] amounted to 30.4.

Regarding `CC(=O)c1cc2c(cc1NC(=O)c1cccc(S(=O)(=O)N3CCN(C)CC3)c1)OCO2`, the outcome in test [1], in test [4] and in test [6] was inactive. Besides, in test [2], the fluorescence, percent of control (lower = inhibition) stood at 40.9%. Besides, the GTP binding, percent of control in test [3] was found to be 86.3%. The compound also had a GTP binding signal, raw median fluorescence (lower = inhibition) (MCF (arbitrary fluorescence units)) in test [5] of 196.

As to `CN(C)/C=C(\C#N)C(N)=C(C#N)C#N`, the outcome in test [1], in test [4] and in test [6] was inactive. Besides, the fluorescence, percent of control (lower = inhibition) in test [2] was 38.1%. The same compound came in with a GTP binding, percent of control in test [3] of 82.8%. Moreover, the GTP binding signal, raw median fluorescence (lower = inhibition) (MCF (arbitrary fluorescence units)) in test [5] is 259.

As to `COc1ccc2cc(C)c3nnc(SCc4cccnc4)n3c2c1`, the compound was classed as inactive in test [1], in test [4] and in test [6]. In test [2], the fluorescence, percent of control (lower = inhibition) came out at 32.1%. This compound also displayed a GTP binding, percent of control in test [3] of 76.7%. The same compound registered a GTP binding signal, raw median fluorescence (lower = inhibition) (MCF (arbitrary fluorescence units)) in test [5] of 221.

In the case of `O=C(/C=C/c1c(Cl)nc2ccccn12)N1CCCCC1`, the compound was classed as inactive in test [1], in test [4] and in test [6]. Further, the fluorescence, percent of control (lower = inhibition) in test [2] was 33.3%. In test [3], this compound had a GTP binding, percent of control of 80.9%. Moreover, in test [5], the GTP binding signal, raw median fluorescence (lower = inhibition) (MCF (arbitrary fluorescence units)) was determined as 245.

On to `CC(=O)Nc1ccc(Nc2ccc3c4c(cc(=O)n3C)-c3ccccc3C(=O)c24)cc1`, for which the compound was classed as inactive in test [1], in test [4] and in test [6]. Moreover, the fluorescence, percent of control (lower = inhibition) in test [2] stood at 34.8%. In test [3], this compound came in with a GTP binding, percent of control of 80.5%. The same compound had a GTP binding signal, raw median fluorescence (lower = inhibition) (MCF (arbitrary fluorescence units)) in test [5] of 205.

Turning to `O=C(C1CCCO1)N1CCN(C(=S)Nc2ccccc2C(F)(F)F)CC1` (centres undefined), the call in test [1], in test [4] and in test [6] was inactive. Besides, in test [2], the fluorescence, percent of control (lower = inhibition) came out at 53.3%. This compound yielded a GTP binding, percent of control in test [3] of 64.3%. This compound showed a GTP binding signal, raw median fluorescence (lower = inhibition) (MCF (arbitrary fluorescence units)) in test [5] of 208.

For `C(=N\Nc1nn2cnnc2c2ccccc12)/c1ccco1`, the result in test [1], in test [4] and in test [6] was inactive. Further, in test [2], the fluorescence, percent of control (lower = inhibition) was determined as 31.6%. In test [3], the GTP binding, percent of control came out at 64.2%. Besides, in test [5], the GTP binding signal, raw median fluorescence (lower = inhibition) (MCF (arbitrary fluorescence units)) came out at 142.

With `COc1ccc(CC2(CO)CCN(S(=O)(=O)c3sccc3C)CC2)cc1`, the outcome in test [1], in test [4] and in test [6] was inactive. Further, the fluorescence, percent of control (lower = inhibition) in test [2] turned out to be 35.4%. Further, the GTP binding, percent of control in test [3] is 82.2%. The GTP binding signal, raw median fluorescence (lower = inhibition) (MCF (arbitrary fluorescence units)) in test [5] turned out to be 273.

For `COC(=O)C1=C(C)NC(=O)/C1=C\c1cc(C)n(-c2c(C)cccc2C)c1C`, the compound was classed as inactive in test [1], in test [4] and in test [6]. Moreover, the fluorescence, percent of control (lower = inhibition) in test [2] came to 37%. The compound further displayed a GTP binding, percent of control in test [3] of 84.9%. In test [5], the GTP binding signal, raw median fluorescence (lower = inhibition) (MCF (arbitrary fluorescence units)) was determined as 308.

Turning to `O=C(O)c1cn(CCOc2ccccc2Cl)c2ccccc12`, the compound was classed as inactive in test [1], in test [4] and in test [6]. Moreover, the fluorescence, percent of control (lower = inhibition) in test [2] stood at 99.8%. This compound also registered a GTP binding, percent of control in test [3] of 110%. For the same compound, in test [5], the GTP binding signal, raw median fluorescence (lower = inhibition) (MCF (arbitrary fluorescence units)) came to 86.

For `COc1ccc(C)cc1NC(=O)COC(C)=O`, the compound was classed as inactive in test [1], in test [4] and in test [6]. For the same compound, in test [2], the fluorescence, percent of control (lower = inhibition) worked out at 94.8%. The same compound returned a GTP binding, percent of control in test [3] of 180%. This compound gave a GTP binding signal, raw median fluorescence (lower = inhibition) (MCF (arbitrary fluorescence units)) in test [5] of 179.
